DT40 TDP1 no CPT – qHTS for Inhibitors of human tyrosyl-DNA phosphodiesterase 1 (TDP1): qHTS in cells in absence of CPT; DT40 Tdp1-/- hTDP1 cells, no CPT, ATP luminescence, 48 h; Potency, µM (highest dose often 46.2 µM), for the others: at the highest dose activity change, negative = growth inhibition, actives largely listed as inhibitors; 420,000 tested, 15% active; also: potency is read from the fitted curve at half-maximal effect; nearly all actives have a fitted effect of over 55% in size
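Stably hTDP1-transfected Tdp1-null chicken DT40 cells were treated with library compounds minus camptothecin and grown for at least 48 hr at 37 °C, after which cellular ATP was quantified by luminescence.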
ELG1 DNA repair – ELG1-dependent DNA repair inhibition | Potency, µM (titrated, usually from 46.1 µM), without a hit: at the top dose activity change, negative = inhibition, usual class: inhibitors | 330,000 tested, 2.3% active | HEK293T ELG1-luciferase reporter, luminescence, 16 h; DNA damage induced by 5-fluorouridine | AID 504467; also: potency is read from the fitted curve at half-maximal effect; nearly all actives have a fitted effect of over 55% in size
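5-Fluorouridine DNA damage + compound/DMSO, 2,000 cells/well, 16 h, 37 °C/5% CO2. ONE-Glo, 30 min RT, luminescence. Readout = decrease in reporter signal.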
IL-1B inflam inh – inflammasome signaling inhibition, IL-1 beta readout; THP-1 LPS/ATP IL-1B secretion, AlphaLISA, 16 h; active compounds read low; activity change, % at 57.5 µM; 360,000 tested, 4.7% active; in the data active = activity change below about -50%; inconclusive = mostly about -30% to -49%
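Secreted IL-1B measured by AlphaLISA bead assay after 16 h compound exposure of THP-1 cells; compounds (final up to 57.5 uM) added 1 h before LPS (250 ng/mL) and ATP (1.25 mM) stimulation; lower signal means less secretion.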
DT40 TDP1 CPT – growth inhibition of DT40 Tdp1-/-;hTDP1 cells with camptothecin (screen for TDP1 inhibitors). Potency, µM (titrated, usually from 46.2 µM), for the others: top-dose activity change, negative = growth inhibition, usual class: inhibitors. 420,000 tested, 12% active. chicken DT40 Tdp1-/-;hTDP1 cells + 20 nM CPT, ATP luminescence, 48 h; also: potency is read from the fitted curve at half-maximal effect; nearly all actives have a fitted effect of over 55% in size
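Cell growth measured by CellTiter-Glo luminescence after a minimum 48 h, 37 C compound exposure with 20 nM CPT in Tdp1-knockout DT40 cells stably expressing hTDP1, seeded 400/well; qHTS titration format.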
HT1080 IDH1KD tx – kills HT-1080 cells with IDH1 knockdown. Potency, µM (doses to about 46.1 µM), for inactives: top-dose activity, negative = toxicity, usual class: cytotoxic. HT-1080 IDH1 knockdown viability, ATP luminescence, 48 h. 360,000 tested, 2% active;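 also: potency is read from the fitted curve at half-maximal effect; 0% = DMSO wells and -100% = cell-free medium wells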
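Cytotoxicity counter-line: IDH1KD HT-1080, 48 h, CellTiter-Glo. Curves classed by r2, magnitude and activity.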
HT1080-NT tox – kills 2HG-producing HT-1080-NT fibrosarcoma cells; HT-1080-NT fibrosarcoma viability, CellTiter-Glo ATP luminescence, 48 h; Potency, µM (series often up to 46.1 µM), inactives show at the highest dose activity, negative = less viability, usual class: cytotoxic; 360,000 tested, 1.6% active;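 also: NT is the 2HG producing partner of a matched IDH1 knockdown line; potency is read from the fitted curve at half-maximal effect; 0% = DMSO-treated cells and -100% = media-only wells without cells; nearly all actives have a fitted effect of over 55% in size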
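Viability by CellTiter-Glo luminescence after 48 h compound exposure at 37C of HT-1080-NT cells (750/well, RPMI, 5% FBS). % activity scaled between DMSO wells and medium-only wells, then curve-fitted and categorized by curve class.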
* marks the source's active call; other numbers are inactive results; i = inactive; ? = inconclusive; · = no result given; [ ] = remark or other dose. Shown are actives, neighbours in structure and some others; about 19% of the full set was active somewhere. Unless noted, calls follow the shape of the dose curve; as a rule, active = well fitted curve in the direction sought with a large enough effect; inconclusive = small, poorly fitted or top-dose-only effect, or another doubt; inactive = no such curve, though single readings can be large; an effect the other way counts as inactive or inconclusive. Unless noted, % is scaled to controls: 0 for no effect and ±100 for the full control effect.

SMILES | DT40 TDP1 no CPT | ELG1 DNA repair | IL-1B inflam inh | DT40 TDP1 CPT | HT1080 IDH1KD tx | HT1080-NT tox
Cc1noc(NS(=O)(=O)c2ccc(NC(=O)c3cc(S(=O)(=O)N(C)c4ccccc4)ccc3Cl)cc2)c1C | -13% | · | 7 | -14% | 1% | -3%
O=C1NC(c2cccs2)Nc2sc3c(c21)CCCC3 (stereo not given) | 3.3µM* | ? | 16 | 4.1µM* | -1% | -7%
COCCCNC(=O)c1cc(C(=O)c2c(-c3c(Cl)cccc3Cl)noc2C)c[nH]1 | 23µM* | -23% | 0 | 23µM* | ? | ?
CN(c1cccc(F)c1)c1cc2c(c3c1ccn3C)C1CCC2O1 (stereo not given) | 16µM* | · | 0 | 16µM* | -22% | -19%
CCCN(C)C1CN(Cc2cn(Cc3ccc(F)cc3)nn2)S(=O)(=O)C1 (stereo not given) | -9% | · | -8 | 6% | -1% | 22%
COc1ccc(/C=C/C(=O)OCC(=O)Nc2cc(C(F)(F)F)ccc2Cl)cc1 | 12µM* | -9% | -3 | ? | 3% | 13%
O=C1c2ccccc2S(=O)N1c1cccc(F)c1 (stereo not given) | -28% | · | -27 | -20% | 3% | 21%
COc1cc(C2CC(=O)c3c([nH]c(C(=O)OCc4ccc(C)cc4)c3C)C2)cc(OC)c1OC (stereo not given) | 0.92µM* | · | · | 1.5µM* | · | ·
CCOc1c(Br)cc(C2NS(=O)(=O)N=C3CCCCCN32)cc1OC (stereo not given) | 16µM* | 1% | 0 | ? | 6% | 2%
O=C(Cc1ccccc1F)Nc1cc(S(=O)(=O)N2CCCC2)ccc1Cl | 17% | 10% | -23 | -6% | 2% | 9%
CCOc1ccc(Cc2noc3c2C(=O)CC(C)(C)C3)cc1OCC | ? | -29% | 15 | -5% | -7% | -13%
O=[N+]([O-])c1ccccc1Nc1ccccc1[N+](=O)[O-] | -12% | · | 5 | -24% | 9% | 1%
Cc1ccccc1C(=O)N1c2ccccc2OCC1C(C)(C)C (stereo not given) | 21µM* | -17% | 47 | ? | -6% | -1%
CC1(C)OC(=O)NC1c1ccccc1 (stereo not given) | -3% | · | 4 | -3% | 8% | 2%
COc1cc(C(=O)NC23CC4CC(CC(C4)C2)C3)cc(OC)c1OC | ? | 10% | 0 | -19% | -1% | 9%
CCc1nc2oc3cc(OC)ccc3c(=O)c2c(=O)n1Cc1ccco1 | -28% | -14% | -6 | -8% | -1% | 7%
COC(=O)[C@@]12C[C@@H](CC(=O)NCc3cccc(C(F)(F)F)c3)C(=O)N(CCc3ccc(OC)c(OC)c3)C1=CCC(C)(C)C2 | 12µM* | · | ? | 9.2µM* | ? | ?
COc1ccc(C(=O)NC(=S)Nc2cccc3nc(C)ccc23)cc1OC | 21µM* | ? | 0 | ? | -6% | 1%
COc1cccc(N2CCN(C(=O)c3cccn3-c3nnc(N4CCCCC4)s3)CC2)c1 | ? | · | · | 15µM* | · | ·
c1ccc2c(c1)CCN(Cc1nnnn1Cc1ccc3c(c1)OCO3)C2 | -14% | -3% | -1 | 0% | 5%[9.24 µM] | -3%
CCN(CC)C(=O)Cn1cc(C(=O)C(=O)N(C)C2CCN(C)CC2)c2ccccc21 | 0% | -1% | 3 | -12% | -3% | -10%
Cc1ccc(NC(=S)N(CCN2CCCCC2)Cc2ccco2)cc1Cl | ? | 1% | -98* | ? | ? | ?
CCCN1CNc2c(c(=O)[nH]c(=S)n2CCc2cccc(C)c2)C1 | ? | · | · | ? | 20% | 8%
O=C(Nc1cc(-c2nc3ncccc3o2)ccc1Cl)c1cccs1 | 21µM* | -6% | i | ? | -14% | -12%
CC1=CC(C)C(=O)N(C)C(C)=C1 (stereo not given) | 0% | · | 12 | 24% | 1% | 10%
SMILES | DT40 TDP1 no CPT | ELG1 DNA repair | IL-1B inflam inh | DT40 TDP1 CPT | HT1080 IDH1KD tx | HT1080-NT tox
CCC(=O)N1CCc2cc(Br)cc(S(=O)(=O)CCC(=O)NCCc3cccc(C)c3)c21 | 23µM* | · | · | 16µM* | · | ·
O=C(O)c1cc(NS(=O)(=O)c2ccc(N3CCCCC3)c([N+](=O)[O-])c2)cc(C(=O)O)c1 | -11% | 17% | -6 | -23% | 8% | -3%
Cn1c(NCc2ccco2)nc2c1c(=O)n(Cc1ccc(Br)cc1)c(=O)n2C | ? | 18µM* | -11 | ? | -24% | -23%
CCc1ccccc1NS(=O)(=O)c1ccc2[nH]cc(C(=O)N3CCCCC3)c(=O)c2c1 | -10% | · | · | -9% | · | ·
COC(=O)N1C(=O)[C@@](Cc2ccccc2)(c2ccccc2)N1C(=O)OC | 18µM* | ? | -95* | ? | -12% | -24%
CCOC(=O)N1CCN(S(=O)(=O)c2ccc(OC)c(Cl)c2)CC1 | -23% | 1% | 2 | -8% | 13% | 9%
CCOC(=O)c1sc(NC(=O)CSc2ccccn2)c(C#N)c1C | -11% | · | 22 | -20% | 28%[9.24 µM] | 3%
COc1ccccc1C(c1nnnn1C(C)(C)C)N1CCCCCC1 (stereo not given) | 18µM* | -11% | -12 | 21µM* | -6% | 0%
COC(=O)[C@@H]1C[C@@H](NC(=O)c2ccc(C(F)(F)F)cc2)CN1Cc1cccc(O)c1 | -15% | · | · | -8%[9.04 µM] | · | ·
CC1CCc2[nH]c3ccc(C(=O)N(C)CC(=O)Nc4ccccc4Br)cc3c2C1 (stereo not given) | 12µM* | ? | -74* | ? | ? | -20%
CCOc1ccc(CCNC(=O)CCCn2nc(C)c3sc4ccccc4c3c2=O)cc1OCC | 18µM* | · | · | 23µM* | · | ·
COc1cc(C(=O)N2CCCCCCC2)ccc1OC1CCN(C(C)=O)CC1 | ? | 0% | -1 | -25% | 10% | 8%
Cc1occc1-c1nnc(SCC(=O)NC2CCCCC2C)o1 (stereo not given) | -24% | ? | 0 | -14% | -1% | 1%
Cc1c(C)n(Cc2ccc(F)cc2)c2ccc(C(=O)NCCCN3CCOCC3)cc12 | 16µM* | -16% | -26 | ? | ? | -18%
CN=c1scc(-c2ccc(F)cc2)n1/N=C/c1ccc(O)c(O)c1 | 0.82µM* | ? | 50 | 1.2µM* | 8.2µM* | ?
Cc1cc(Cl)ccc1C(O)c1ncc(-c2ccccc2C(F)(F)F)[nH]1 (stereo not given) | 15µM* | · | 15 | 26µM* | ? | ?
